From PubChem BioAssay (NCI)
About 83,000 compounds went through this panel and 20% of them were active in at least one assay; those are over-represented in the sample as a whole.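 How to read the values: 0–100, growth inhibition (40 = 60% inhibited); 0, no net growth; -100 to 0, cell death (-40 = 40% of starting cells died; -100 = all dead).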 A number with no mark means an inactive call. Activity calls are given as the source filed them. How the source made its calls: active means growth percent below 10; inactive means the rest. *1 amine or outer side, *2 acyl side, *3 side chain or, on linkers, in order; H or OH if unused. Where a SMILES comes first, the peptide text is derived from it. [ ]: non-standard residue; d: D form. The star is where a group is joined. X5 = CCC(=O)CC1CC(C)CC(C(=O)[*:2])N1[*:1]; X4 = CCCCCCCCC(C)C(=O)*; Aib = CC(C)(N)C(=O)O; X6 = CC(CN(C)CCO)N*

Assays:
Experiment in all cases: NCI-60 one-dose screen, 48 h (100 = growth as untreated, 0 = no growth, -100 = all killed)
Conditions in all cases: 10 µM unless noted
NCI-H23 lung = test system: NCI-H23 lung
NCI-H226 lung = test system: NCI-H226 lung
NCI-H322M lung = test system: NCI-H322M lung
HOP-62 NSCLC = test system: HOP-62 NSCLC
NCI-H460 lung = test system: NCI-H460 lung
HOP-92 NSCLC = test system: HOP-92 NSCLC
NCI-H522 lung = test system: NCI-H522 lung
A549/ATCC NSCLC = test system: A549/ATCC NSCLC
786-0 renal = test system: 786-0 renal
COLO 205 colon = test system: COLO 205 colon
DU-145 prostate = test system: DU-145 prostate
K-562 leukemia = test system: K-562 leukemia
MALME-3M melanoma = test system: MALME-3M melanoma
MDA-MB-231 breast = test system: MDA-MB-231 breast
RXF 393 renal = test system: RXF 393 renal
SF-268 CNS = test system: SF-268 CNS
SF-295 CNS = test system: SF-295 CNS
SF-539 CNS = test system: SF-539 CNS
UACC-257 melanoma = test system: UACC-257 melanoma
M14 melanoma = test system: M14 melanoma

Row | Structure (SMILES) | growth (NCI-H23 lung) | growth (NCI-H226 lung) | growth (NCI-H322M lung) | growth (HOP-62 NSCLC) | growth (NCI-H460 lung) | growth (HOP-92 NSCLC) | growth (NCI-H522 lung) | growth (A549/ATCC NSCLC) | growth (786-0 renal) | growth (COLO 205 colon) | growth (DU-145 prostate) | growth (K-562 leukemia) | growth (MALME-3M melanoma) | growth (MDA-MB-231 breast) | growth (RXF 393 renal) | growth (SF-268 CNS) | growth (SF-295 CNS) | growth (SF-539 CNS) | growth (UACC-257 melanoma) | growth (M14 melanoma)
1 | O=C(OC12CC3CC(CC(C3)C1)C2)c1ccc(NCc2cc(O)ccc2O)cc1 | -21.9% (active) | -63.6% (active) | 47.6% | -55.7% (active) | 3.32% (active) | -36.9% (active) | -74.7% (active) | -21.9% (active) | -90% (active) | -71.2% (active) | 19.9% | -49.3% (active) | -93.5% (active) | -39.8% (active) | -60.8% (active) | -6.88% (active) | -14.7% (active) | -95.6% (active) | 5.57% (active) | –
2 | CCCCCCCCC(C)C(=O)N1CCCC1C(=O)N1C(CC(=O)CC)CC(C)CC1C(=O)NC(C)C(=O)NC(C)(C)C(=O)NC(C)(C)C(=O)NC(C(=O)NC(C)C(=O)NC(C)(C)C(=O)NC(C)(C)C(=O)NC(C)CN(C)CCO)C(C)CC (stereo not given) (X4-P[X5]A[Aib][Aib]IA[Aib][Aib]-X6; configuration not given here) | 195% | -50.7% (active) | 21.2% | -81.5% (active) | -83.7% (active) | -23.8% (active) | -62.9% (active) | -62% (active) | -53.7% (active) | -75.9% (active) | -84.4% (active) | -52.1% (active) | 13.5% | -94.1% (active) | -56.5% (active) | -15.4% (active) | -26.2% (active) | -77% (active) | -72.1% (active) | –
3 | CN(C)c1ccc(C(C#N)(c2ccccc2)c2ccc(N(C)C)cc2)cc1 | 54.2% | 72.3% | 86.8% | 90.6% | 50.8% | 54.6% | 82.2% | 49.9% | 67.7% | 45.2% | 60% | 26.1% | 69.9% | 79.4% | 75.3% | 58.9% | 77.9% | 16.1% | 84.7% | 55.2%
4 | CCC(C)(O)Cc1ccc(Cl)cc1 (stereo not given) | 109% | 97.5% | 100% | 97.1% | 104% | 102% | 99.5% | 104% | 100% | 108% | 114% | 99.3% | 110% | 95.7% | 101% | 106% | 94.6% | 104% | 108% | 101%
5 | CC1C(c2ccccc2)OCCN1C(=S)Nc1ccc(S(=O)(=O)N2CCCCC2)cc1 (stereo not given) | 98.6% | 91.6% | 108% | 109% | 104% | 78.2% | -34.1% (active) | 102% | 109% | 108% | 104% | 109% | 96.5% | 86% | 95.5% | 109% | 99.2% | – | 91.5% | –
6 | CN=C(N)N/N=C(\C)c1ccc2c(c1)Cc1ccccc1-2 | 10.7% | -39.1% (active) | -85% (active) | -73.3% (active) | -97.9% (active) | -8.45% (active) | 12.2% | -66.4% (active) | -77.9% (active) | -100% (active) | -85.9% (active) | -81.5% (active) | -85% (active) | -67.5% (active) | -28.4% (active) | -44.2% (active) | -51.9% (active) | – | -70.3% (active) | -96.1% (active)
7 | CC(=O)C1Cc2ccccc2C1=O (stereo not given) | 95.4% | 103% | 89.5% | 90.5% | 111% | 105% | 122% | 106% | 103% | 121% | 106% | 116% | 94.3% | 98.8% | – | 103% | 100% | 99.6% | 89.8% | 109%
8 | O=C(c1ccccc1)C(Br)[N+](=O)[O-] (stereo not given) | 99.8% | 101% | 101% | 73.6% | 101% | 103% | 64.4% | 69.6% | 106% | 86.8% | 105% | 25.8% | 54.4% | 93.2% | 117% | 102% | 101% | – | 79% | 84.3%
9 | Nc1nc(N)c2cc(Sc3cccc(C(F)(F)F)c3)ccc2n1 | 40.3% | 57.6% | 37.1% | 61.3% | 14.9% | 28.5% | 35.4% | 12.7% | 19.2% | -75.9% (active) | 28.6% | 8.39% (active) | 31.5% | 45.3% | 42.8% | 29.5% | – | 28.6% | 27.4% | 13.6%
10 | Cc1nc([N+](=O)[O-])c(Sc2nncc(-c3ccccc3)n2)n1C | 82.1% | 80.1% | 92.1% | 95.4% | 110% | 93.1% | 95.2% | 95.9% | 94% | 74.5% | 67.3% | 89.7% | -7.36% (active) | 92.6% | – | 93.5% | 144% | 106% | 29.8% | 88.2%
11 | Cc1nc(Sc2nc3ccc([N+](=O)[O-])cc3s2)sc1C | -3.96% (active) | 2.43% (active) | 89.2% | 72.2% | 11.7% | 1.28% (active) | -48.1% (active) | 55.9% | 19.6% | 27.1% | 31.1% | 3.13% (active) | -14.3% (active) | -15.6% (active) | -2.1% (active) | 18.7% | 82.1% | – | 36.8% | –
12 | CCCOC(=O)c1nc(N(CC2CCCCC2)C(=O)NC)sc1/N=C/c1ccccc1 | 31.1% | 56.8% | 57.9% | 25.5% | 2.34% (active) | 15.5% | -18.4% (active) | 13.6% | 9.27% (active) | 18.6% | 44.7% | 2.2% (active) | 12.4% | – | -8.78% (active) | 32% | 15.1% | -27.9% (active) | 37.5% | –
13 | CC(=O)Nc1ccc(C(=O)CCl)cc1 | 86.4% | 92.6% | 95.5% | 94% | 80.9% | 62% | -65.4% (active) | 98.7% | 16.9% | 3.3% (active) | 66% | 1.75% (active) | -53.9% (active) | – | 83.2% | 81.2% | 102% | 56.1% | 86% | –
14 | O=C1C(=O)c2cccnc2-c2ncccc21 | -68.3% (active) | -28.7% (active) | 20.5% | -44.7% (active) | -57.3% (active) | -36.9% (active) | 5.23% (active) | 6.49% (active) | -94.1% (active) | -88.5% (active) | -74% (active) | -23.4% (active) | -12.6% (active) | -39.3% (active) | – | -94.5% (active) | 2.62% (active) | -97% (active) | 0.671% (active) | -92.6% (active)
15 | O=[N+]([O-])c1ccc(Oc2ccccc2Cl)c([N+](=O)[O-])c1 | 73.9% | 83.8% | 97.8% | 99.4% | 105% | 83.7% | 73.8% | 92.7% | 83.7% | 112% | 89% | 17.4% | 85.5% | 75.5% | 86.7% | 84.9% | 102% | 94.6% | 89.8% | 86.2%
16 | CCC[CH2][Sn]1([CH2]CCC)[O]C2C(CO)OC(n3ccc(N)nc3=O)C2[O]1 (stereo not given) | -42.1% (active) | -93.9% (active) | 33.3% | 22.7% | 12.1% | -56.3% (active) | -78.9% (active) | 68.1% | -89.9% (active) | -79.4% (active) | 2.15% (active) | -17.7% (active) | -71.7% (active) | -68.8% (active) | – | -89.2% (active) | – | -64.2% (active) | -87.3% (active) | -47.2% (active)
17 | CCc1cccc(CC)c1N1C(=O)C=CC1=O | 108% | 117% | 95.3% | 83.7% | 96.1% | 56.5% | 91.6% | 71.9% | 82.5% | 75.8% | 112% | 23.8% | 121% | 132% | – | 97.6% | 106% | 107% | 81.6% | –
